Results taken from the supplement of paper PMC11732987, “Enantioselective OTUD7B fragment discovery through chemoproteomics screening and high-throughput optimisation” (Communications Chemistry, 2025).
Values without a mark were called inactive.

Experiments:
Assay in all cases: log2 ratio of Biotin-Ahx-Ub-VS probe labelling (fragment/DMSO); higher = less target engagement (more negative = stronger competition), active = hit call of the paper (q ≤ 0.05, log2 ratio ≤ -1)
Conditions in all cases: compound concentration: 200 uM; treatment time: 3 h
[1] = target: UniProt O00507
Method in brief: (§1)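 Using Biotin-Ahx-Ub-VS at 0.5 µM final for 1 h, DUBs were labelled in HEK293T lysate (495 µg per sample) that had first been treated in triplicate with fragment at 200 µM or vehicle for 3 h. NeutrAvidin enrichment, LysC and trypsin digestion and diaPASEF LC-MS/MS followed. Spectronaut label-free quantities were global-median-normalised. Values are average log2 fragment/vehicle ratios by unpaired t-test, using proteins with ≥2 unique peptides.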

[2] = target: UniProt P51784
Method in brief: as §1

[3] = target: T1, UniProt Q5T2D3
T1 sequence (whole entry): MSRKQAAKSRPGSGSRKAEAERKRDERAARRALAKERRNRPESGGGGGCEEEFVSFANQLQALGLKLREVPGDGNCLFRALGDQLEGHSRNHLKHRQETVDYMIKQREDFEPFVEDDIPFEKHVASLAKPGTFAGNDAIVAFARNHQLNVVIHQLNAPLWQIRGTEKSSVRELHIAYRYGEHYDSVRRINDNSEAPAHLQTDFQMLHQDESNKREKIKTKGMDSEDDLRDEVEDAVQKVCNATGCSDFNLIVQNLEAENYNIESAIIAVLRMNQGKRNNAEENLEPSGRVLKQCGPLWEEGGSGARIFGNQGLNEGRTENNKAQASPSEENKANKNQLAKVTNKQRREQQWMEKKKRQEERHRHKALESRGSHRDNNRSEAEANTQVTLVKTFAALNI
Method in brief: as §1

[4] = target: T2, UniProt Q8TE49
T2 sequence (whole entry): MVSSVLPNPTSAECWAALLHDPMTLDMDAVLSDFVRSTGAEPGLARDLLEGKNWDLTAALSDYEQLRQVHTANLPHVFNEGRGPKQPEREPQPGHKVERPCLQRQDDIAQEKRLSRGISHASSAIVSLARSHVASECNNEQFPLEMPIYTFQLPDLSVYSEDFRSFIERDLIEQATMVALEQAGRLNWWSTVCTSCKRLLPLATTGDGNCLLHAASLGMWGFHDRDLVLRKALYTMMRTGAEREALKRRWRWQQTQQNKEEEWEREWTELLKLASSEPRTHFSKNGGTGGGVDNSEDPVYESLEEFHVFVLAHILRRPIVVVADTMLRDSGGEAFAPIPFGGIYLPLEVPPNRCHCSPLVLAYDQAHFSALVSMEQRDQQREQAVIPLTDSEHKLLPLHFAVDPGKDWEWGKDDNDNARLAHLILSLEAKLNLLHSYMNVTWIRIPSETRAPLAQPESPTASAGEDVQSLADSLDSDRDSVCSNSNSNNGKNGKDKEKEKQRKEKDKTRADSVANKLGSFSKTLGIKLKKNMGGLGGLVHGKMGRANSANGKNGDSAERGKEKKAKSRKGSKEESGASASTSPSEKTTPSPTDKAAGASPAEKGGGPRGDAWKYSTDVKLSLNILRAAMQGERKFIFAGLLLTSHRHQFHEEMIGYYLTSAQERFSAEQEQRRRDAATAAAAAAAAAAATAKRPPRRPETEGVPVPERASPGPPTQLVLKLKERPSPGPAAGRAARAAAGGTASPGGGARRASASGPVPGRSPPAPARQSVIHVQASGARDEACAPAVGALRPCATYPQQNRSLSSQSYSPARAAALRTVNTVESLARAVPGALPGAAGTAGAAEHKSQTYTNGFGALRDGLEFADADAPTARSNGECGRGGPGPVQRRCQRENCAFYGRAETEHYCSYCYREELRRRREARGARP
Method in brief: as §1

[5] = target: T3, UniProt Q9P2H5
T3 sequence (whole entry): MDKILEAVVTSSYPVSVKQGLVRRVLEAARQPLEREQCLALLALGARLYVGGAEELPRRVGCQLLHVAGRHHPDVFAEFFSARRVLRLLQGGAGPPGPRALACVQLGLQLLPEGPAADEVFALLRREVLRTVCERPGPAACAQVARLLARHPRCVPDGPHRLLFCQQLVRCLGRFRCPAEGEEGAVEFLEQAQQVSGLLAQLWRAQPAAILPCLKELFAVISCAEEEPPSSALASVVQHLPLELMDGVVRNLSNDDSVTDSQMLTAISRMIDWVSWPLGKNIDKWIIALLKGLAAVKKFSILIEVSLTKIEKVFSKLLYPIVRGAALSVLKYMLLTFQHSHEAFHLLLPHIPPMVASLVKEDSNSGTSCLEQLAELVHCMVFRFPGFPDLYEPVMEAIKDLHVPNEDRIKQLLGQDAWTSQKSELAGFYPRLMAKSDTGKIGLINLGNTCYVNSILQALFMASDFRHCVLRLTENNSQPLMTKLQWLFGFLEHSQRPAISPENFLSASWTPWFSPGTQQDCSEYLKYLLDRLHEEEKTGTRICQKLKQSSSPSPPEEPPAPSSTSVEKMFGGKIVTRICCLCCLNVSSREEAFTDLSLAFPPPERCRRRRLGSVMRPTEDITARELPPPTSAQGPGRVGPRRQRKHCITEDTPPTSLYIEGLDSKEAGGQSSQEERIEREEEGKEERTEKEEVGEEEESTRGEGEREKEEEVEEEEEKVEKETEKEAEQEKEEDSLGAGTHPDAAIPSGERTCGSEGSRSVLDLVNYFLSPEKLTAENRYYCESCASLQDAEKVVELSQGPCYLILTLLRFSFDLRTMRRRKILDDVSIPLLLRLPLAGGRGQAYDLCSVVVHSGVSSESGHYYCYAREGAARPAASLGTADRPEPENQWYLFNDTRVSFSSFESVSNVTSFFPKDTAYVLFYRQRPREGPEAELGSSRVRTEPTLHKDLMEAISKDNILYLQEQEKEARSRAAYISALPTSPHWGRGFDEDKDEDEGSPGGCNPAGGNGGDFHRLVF
Method in brief: as §1

[6] = target: T4, UniProt Q9UGI0
T4 sequence (whole entry): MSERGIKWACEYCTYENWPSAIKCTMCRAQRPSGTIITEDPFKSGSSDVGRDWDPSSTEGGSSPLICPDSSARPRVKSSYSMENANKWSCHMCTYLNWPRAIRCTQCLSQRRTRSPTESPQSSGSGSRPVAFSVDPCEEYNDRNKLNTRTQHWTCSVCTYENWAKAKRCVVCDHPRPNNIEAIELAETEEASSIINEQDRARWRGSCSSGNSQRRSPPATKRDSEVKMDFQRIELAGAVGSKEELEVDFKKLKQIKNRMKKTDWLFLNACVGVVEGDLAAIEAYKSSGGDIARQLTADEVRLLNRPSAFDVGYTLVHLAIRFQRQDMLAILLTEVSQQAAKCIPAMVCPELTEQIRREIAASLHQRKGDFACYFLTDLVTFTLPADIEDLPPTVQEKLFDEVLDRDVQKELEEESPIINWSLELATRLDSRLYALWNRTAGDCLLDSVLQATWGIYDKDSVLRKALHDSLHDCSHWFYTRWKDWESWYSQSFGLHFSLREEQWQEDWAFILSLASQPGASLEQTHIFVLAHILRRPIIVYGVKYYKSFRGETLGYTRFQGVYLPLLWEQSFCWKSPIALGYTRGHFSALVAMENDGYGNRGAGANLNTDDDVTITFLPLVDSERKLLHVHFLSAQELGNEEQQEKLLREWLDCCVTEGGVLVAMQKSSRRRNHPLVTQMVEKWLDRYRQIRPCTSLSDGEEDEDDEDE
Method in brief: as §1

[7] = target: T5, YOD1 (UniProt Q5VVQ6)
T5 sequence (whole entry): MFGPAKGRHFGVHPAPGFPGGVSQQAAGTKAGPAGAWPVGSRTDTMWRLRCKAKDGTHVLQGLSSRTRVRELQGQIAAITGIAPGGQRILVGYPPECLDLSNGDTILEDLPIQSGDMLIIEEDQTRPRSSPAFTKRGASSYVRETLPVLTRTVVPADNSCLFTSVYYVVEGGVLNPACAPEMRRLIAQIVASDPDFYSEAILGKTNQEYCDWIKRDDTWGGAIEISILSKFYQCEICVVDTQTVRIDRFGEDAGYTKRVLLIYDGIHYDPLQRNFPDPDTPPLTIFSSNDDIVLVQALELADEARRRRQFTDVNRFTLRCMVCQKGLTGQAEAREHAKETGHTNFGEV
Method in brief: as §1

Sequence of UniProt P51784 (P51784 whole entry): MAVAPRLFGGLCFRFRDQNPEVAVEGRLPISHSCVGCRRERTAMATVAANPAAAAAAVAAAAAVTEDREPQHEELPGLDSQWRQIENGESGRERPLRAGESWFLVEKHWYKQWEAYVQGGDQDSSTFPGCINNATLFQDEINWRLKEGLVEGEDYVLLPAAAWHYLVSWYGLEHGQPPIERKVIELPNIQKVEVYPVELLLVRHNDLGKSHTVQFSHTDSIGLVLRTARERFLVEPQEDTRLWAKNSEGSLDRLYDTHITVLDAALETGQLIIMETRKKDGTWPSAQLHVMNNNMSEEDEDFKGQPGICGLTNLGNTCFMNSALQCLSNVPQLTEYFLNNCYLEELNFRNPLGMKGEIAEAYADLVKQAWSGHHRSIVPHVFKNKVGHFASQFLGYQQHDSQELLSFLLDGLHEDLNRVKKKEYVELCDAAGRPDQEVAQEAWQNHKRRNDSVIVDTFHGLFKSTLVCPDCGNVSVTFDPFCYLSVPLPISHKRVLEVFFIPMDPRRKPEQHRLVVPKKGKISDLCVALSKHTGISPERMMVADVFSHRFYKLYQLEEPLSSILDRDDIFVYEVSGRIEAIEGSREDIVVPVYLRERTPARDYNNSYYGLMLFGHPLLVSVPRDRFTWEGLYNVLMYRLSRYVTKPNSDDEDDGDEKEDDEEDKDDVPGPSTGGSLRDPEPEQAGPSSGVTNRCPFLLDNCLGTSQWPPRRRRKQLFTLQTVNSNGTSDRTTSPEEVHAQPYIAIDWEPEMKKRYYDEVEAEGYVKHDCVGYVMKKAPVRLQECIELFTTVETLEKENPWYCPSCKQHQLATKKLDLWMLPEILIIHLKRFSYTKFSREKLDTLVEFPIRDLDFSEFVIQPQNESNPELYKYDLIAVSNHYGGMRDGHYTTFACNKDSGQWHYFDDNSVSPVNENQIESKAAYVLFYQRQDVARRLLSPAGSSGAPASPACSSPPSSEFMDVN
Sequence of UniProt O00507 (O00507 whole entry, the tested form may be a part): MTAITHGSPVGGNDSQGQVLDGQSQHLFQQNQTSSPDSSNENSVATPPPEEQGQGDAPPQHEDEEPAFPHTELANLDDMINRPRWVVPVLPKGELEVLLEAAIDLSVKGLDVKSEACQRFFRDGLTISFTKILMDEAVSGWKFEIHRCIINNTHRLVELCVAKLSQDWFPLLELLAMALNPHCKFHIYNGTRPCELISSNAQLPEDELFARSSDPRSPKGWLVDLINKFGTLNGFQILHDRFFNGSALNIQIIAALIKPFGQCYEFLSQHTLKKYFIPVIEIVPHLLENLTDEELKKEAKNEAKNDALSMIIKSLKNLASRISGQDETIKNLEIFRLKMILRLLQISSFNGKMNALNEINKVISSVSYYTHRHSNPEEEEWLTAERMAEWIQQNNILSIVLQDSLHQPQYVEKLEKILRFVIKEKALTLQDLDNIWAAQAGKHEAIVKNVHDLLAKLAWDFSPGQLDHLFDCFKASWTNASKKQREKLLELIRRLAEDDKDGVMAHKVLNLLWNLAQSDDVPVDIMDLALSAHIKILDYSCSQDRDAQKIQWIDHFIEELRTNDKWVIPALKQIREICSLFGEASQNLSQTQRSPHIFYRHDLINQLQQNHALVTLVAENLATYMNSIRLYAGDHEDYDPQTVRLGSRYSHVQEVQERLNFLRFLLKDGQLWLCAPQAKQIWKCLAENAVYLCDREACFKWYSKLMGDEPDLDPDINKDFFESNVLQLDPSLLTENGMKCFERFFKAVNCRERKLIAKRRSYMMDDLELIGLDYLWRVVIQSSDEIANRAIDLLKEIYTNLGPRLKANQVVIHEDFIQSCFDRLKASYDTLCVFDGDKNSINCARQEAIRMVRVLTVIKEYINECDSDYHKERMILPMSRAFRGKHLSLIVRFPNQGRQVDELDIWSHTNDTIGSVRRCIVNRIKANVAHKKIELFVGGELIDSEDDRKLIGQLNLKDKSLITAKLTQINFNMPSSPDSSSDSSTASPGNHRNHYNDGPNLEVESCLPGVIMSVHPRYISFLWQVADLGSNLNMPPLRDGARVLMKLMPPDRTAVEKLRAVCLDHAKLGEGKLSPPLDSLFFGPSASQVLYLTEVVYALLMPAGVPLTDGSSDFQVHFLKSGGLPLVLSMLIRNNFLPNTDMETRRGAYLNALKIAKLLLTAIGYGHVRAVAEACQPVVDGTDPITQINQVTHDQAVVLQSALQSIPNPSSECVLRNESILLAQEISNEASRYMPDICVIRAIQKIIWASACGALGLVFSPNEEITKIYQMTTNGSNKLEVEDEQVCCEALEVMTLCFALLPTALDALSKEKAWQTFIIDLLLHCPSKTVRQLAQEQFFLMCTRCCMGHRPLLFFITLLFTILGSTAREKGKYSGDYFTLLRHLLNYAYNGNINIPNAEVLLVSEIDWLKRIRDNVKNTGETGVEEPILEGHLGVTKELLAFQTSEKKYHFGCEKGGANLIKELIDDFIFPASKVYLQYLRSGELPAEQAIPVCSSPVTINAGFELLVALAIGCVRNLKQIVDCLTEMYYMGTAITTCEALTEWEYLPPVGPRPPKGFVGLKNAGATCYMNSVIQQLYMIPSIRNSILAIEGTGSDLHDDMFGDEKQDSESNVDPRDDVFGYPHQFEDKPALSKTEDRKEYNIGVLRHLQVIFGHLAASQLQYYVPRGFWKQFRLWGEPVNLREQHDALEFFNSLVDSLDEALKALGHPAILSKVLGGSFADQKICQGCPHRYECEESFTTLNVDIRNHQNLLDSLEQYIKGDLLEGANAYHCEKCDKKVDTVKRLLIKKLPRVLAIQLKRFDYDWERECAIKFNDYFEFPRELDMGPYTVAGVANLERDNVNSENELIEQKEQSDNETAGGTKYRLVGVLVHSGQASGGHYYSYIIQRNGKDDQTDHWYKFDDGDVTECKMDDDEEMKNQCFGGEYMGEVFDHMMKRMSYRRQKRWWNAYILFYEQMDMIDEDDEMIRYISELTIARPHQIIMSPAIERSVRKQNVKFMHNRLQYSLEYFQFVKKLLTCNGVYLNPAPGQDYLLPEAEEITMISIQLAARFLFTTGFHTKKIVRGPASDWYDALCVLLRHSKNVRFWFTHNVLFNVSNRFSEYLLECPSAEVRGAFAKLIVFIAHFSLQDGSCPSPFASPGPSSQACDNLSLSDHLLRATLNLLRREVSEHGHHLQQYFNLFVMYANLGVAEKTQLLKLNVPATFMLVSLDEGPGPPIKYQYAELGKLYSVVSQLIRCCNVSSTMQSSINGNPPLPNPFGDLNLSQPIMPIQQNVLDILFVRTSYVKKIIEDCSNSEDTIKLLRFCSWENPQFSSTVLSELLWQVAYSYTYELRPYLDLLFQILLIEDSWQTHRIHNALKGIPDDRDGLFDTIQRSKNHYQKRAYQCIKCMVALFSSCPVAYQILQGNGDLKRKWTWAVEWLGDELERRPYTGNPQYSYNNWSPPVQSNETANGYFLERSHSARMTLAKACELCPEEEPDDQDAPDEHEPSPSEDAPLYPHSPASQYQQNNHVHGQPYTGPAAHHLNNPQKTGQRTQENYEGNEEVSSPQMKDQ

Row | Compound | log2 ratio of Biotin-Ahx-Ub-VS probe labelling [1] | log2 ratio of Biotin-Ahx-Ub-VS probe labelling [2] | log2 ratio of Biotin-Ahx-Ub-VS probe labelling [3] | log2 ratio of Biotin-Ahx-Ub-VS probe labelling [4] | log2 ratio of Biotin-Ahx-Ub-VS probe labelling [5] | log2 ratio of Biotin-Ahx-Ub-VS probe labelling [6] | log2 ratio of Biotin-Ahx-Ub-VS probe labelling [7]
1 | Cc1ncc2c(n1)CCN(C(=O)CCl)C2 | 0.136 | 0.000874 | -0.239 | -0.624 | -0.422 | -0.458 | 0.165
2 | Cc1c(NC(=O)CCl)c(=O)n(-c2ccccc2)n1C | 0.221 | -0.106 | -0.105 | -0.377 | -0.286 | 0.0727 | -0.128
3 | Cl.O=C(CCl)NCc1ccnc(Oc2ccccc2F)c1 | -0.125 | 0.0358 | -0.167 | -0.406 | -0.188 | -0.246 | -0.103
4 | CN(C(=O)CCl)c1nc2ccccc2s1 | 0.257 | -0.083 | -0.0566 | -0.558 | -0.266 | -1.12 (active) | 0.155
5 | CN(Cc1nc2ccccc2[nH]1)C(=O)CCl.Cl | -0.702 | 0.00766 | -0.19 | -0.268 | 0.121 | -0.937 | 0.0427
6 | Cc1cccc(NC(=O)CCl)c1C | -0.281 | -0.431 | -0.156 | -0.703 | -0.325 | -0.414 | -0.291
7 | Cl.Cn1nccc1C(NC(=O)CCl)c1ccccc1 (stereo not given) | 0.249 | -0.121 | -0.172 | -0.655 | -0.154 | -0.583 | 0.125
8 | O=C(CCl)N1CCOC(CCc2ccccc2)C1 (stereo not given) | -0.798 | -0.097 | -0.306 | -0.84 | -0.236 | -0.876 | -0.418
9 | O=C(CCl)N1CCCCCC1c1ncon1 (stereo not given) | -0.0474 | -0.00586 | -0.23 | -0.401 | -0.21 | -0.661 | 0.022
10 | Cc1ccc(CC(NC(=O)CCl)c2ccccn2)cc1.Cl (stereo not given) | -0.0403 | 0.188 | 0.254 | 0.237 | -0.00516 | -0.0851 | 0.248
